Potency and affinity values are given separately. Activity calls are given as the source filed them. No rule for the calls is given here.
biological target: Kelch-like ECH-associated protein 1 (Homo sapiens) + Nuclear factor erythroid 2-related factor 2 (Homo sapiens) (UniProt Q14145+Q16236); experiment: Keap1-Nrf2 protein-protein interaction inhibitors, dose response, biochemical, fluorescence polarization, cherry-picked samples (AID 588683); conditions: Keap1/Nrf2 peptide fluorescence polarization, plate reader; series mostly up to 26 µM;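 also: Kelch domain of Keap1 binding a fluorescein-labelled 9mer Nrf2 peptide; more negative means stronger inhibition of peptide binding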
Sequence (Q14145 whole entry, looked up, the tested form may be a part): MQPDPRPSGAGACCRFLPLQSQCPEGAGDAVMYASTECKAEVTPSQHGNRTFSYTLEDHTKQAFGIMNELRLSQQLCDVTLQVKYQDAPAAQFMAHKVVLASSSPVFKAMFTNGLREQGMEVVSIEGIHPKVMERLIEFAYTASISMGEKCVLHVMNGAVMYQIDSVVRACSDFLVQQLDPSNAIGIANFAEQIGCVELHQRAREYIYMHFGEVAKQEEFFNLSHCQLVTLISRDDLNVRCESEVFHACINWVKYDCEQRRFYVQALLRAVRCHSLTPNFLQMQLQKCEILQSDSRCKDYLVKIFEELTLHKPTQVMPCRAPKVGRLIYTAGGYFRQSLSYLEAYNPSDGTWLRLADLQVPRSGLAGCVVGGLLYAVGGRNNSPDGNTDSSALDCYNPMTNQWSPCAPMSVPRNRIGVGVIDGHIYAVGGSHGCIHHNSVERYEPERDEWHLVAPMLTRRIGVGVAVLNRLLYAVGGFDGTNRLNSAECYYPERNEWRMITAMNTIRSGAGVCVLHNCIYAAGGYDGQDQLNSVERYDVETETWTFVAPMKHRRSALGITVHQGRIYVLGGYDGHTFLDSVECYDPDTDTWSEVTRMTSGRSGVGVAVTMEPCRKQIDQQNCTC
Sequence (Q16236 whole entry, looked up, the tested form may be a part): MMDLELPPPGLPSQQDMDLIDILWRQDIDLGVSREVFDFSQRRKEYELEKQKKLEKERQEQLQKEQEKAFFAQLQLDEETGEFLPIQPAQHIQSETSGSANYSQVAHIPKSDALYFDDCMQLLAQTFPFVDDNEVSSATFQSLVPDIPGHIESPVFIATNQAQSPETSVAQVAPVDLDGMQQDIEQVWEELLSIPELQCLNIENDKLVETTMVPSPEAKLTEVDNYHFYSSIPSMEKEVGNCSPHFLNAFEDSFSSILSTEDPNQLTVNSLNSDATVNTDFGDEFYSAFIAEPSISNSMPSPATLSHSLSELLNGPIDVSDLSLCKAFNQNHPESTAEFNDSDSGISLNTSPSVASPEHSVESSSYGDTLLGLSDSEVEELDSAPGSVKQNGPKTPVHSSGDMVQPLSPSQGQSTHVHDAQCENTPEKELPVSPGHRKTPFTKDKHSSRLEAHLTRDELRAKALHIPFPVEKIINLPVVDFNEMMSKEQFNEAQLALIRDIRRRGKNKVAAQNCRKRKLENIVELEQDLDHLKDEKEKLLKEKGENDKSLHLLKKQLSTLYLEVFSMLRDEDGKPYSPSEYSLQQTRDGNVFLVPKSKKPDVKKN

outcome, inactive:
CCCc1cc(NC(=O)COC(=O)c2nccnc2N)n(-c2ccccc2)n1
COc1ccccc1NC(=O)C(C)OC(=O)C1COc2ccccc2O1 (stereo not drawn)
Nc1c(C(=O)Nc2ccccc2F)sc2nc(Cc3ccccc3)cc(C(F)(F)F)c12
Cc1cccn2c(=O)c3cc(S(=O)(=O)c4ccccc4)c(=N)n(Cc4cccnc4)c3nc12
c1ccc(-c2cn3nc4c(nc3n2)CCCC4)cc1
CN1C(=O)c2cccc3c(S(N)(=O)=O)ccc1c23
O=c1[nH]c2cc(C(F)(F)F)ccc2n1-c1cc(C(F)(F)F)ccc1O
O=C(CN1C(=O)NC2(CCCC2)C1=O)Nc1ccc(C(F)(F)F)cc1
O=C(COC(=O)c1ccncc1)Nc1cccc2ccccc12
CCSc1ncc(Cl)c(C(=O)Nc2ccccc2OC)n1
CCC(=O)c1cn(CC(=O)Nc2ccc(OC)cc2)c2ccccc12
Cc1cccc(NC(=O)CCN2CCCCC2)c1
CN(CC(=O)Nc1cc(C(F)(F)F)ccc1-n1cncn1)Cc1ccccc1N1CCOCC1
CC(=O)N1CCN(S(=O)(=O)c2cccc(C(=O)NNC(=O)c3ccc(Br)cc3)c2)CC1
O=c1[nH]c(-[n+]2ccccc2)c(/C=N/NC([S-])=Nc2ccccc2)s1
CNC(=S)Nc1cccc(C(=O)OC)c1
CS(=O)(=O)N1CCCC(C(=O)Nc2ccc(F)c(F)c2)C1 (stereo not drawn)
Nc1cccc2cc(S(=O)(=O)O)ccc12
O=C(COC(=O)/C=C/c1cccc(Cl)c1)NC1CC1
Cc1cc(C)c2nc3sc(C(=O)N4CCOCC4)c(N)c3cc2c1
Cn1c(SCC(=O)c2cc(Cl)c(Cl)s2)nnc1-c1ccco1
CC(=O)Nc1c(N)c2ccccc2oc1=O
CCCN(CCC)C(=O)C1c2ccccc2Oc2ccccc21
O=C1C=CC(=O)c2c(O)c(N3CCN(CCOCCO)CC3)c(Br)c(O)c21
CC1Cc2cc(/C=C3/SC(N4CCC(C(N)=O)CC4)=NC3=O)ccc2O1 (stereo not drawn)
COc1cccc(NC(=O)CN(C)CC(=O)NCc2ccco2)c1
COc1cc(/C=C/CN2CCN(CCC(C)C)C(CCO)C2)ccc1O (stereo not drawn)
O=C1CCn2c1c(O)c1ccccc1c2=O
Cc1cnc(NC(=O)Cc2ccc(S(=O)(=O)N3CCOCC3)s2)s1
O=C1/C(=C/C=C/c2ccco2)SC(=S)N1NS(=O)(=O)c1ccccc1
O=C1c2cccc3c(N4CCCCC4)ccc(c23)C(=O)N1c1cccc(O)c1
COc1ccc(NS(=O)(=O)c2ccc(F)c(Cl)c2)cn1
CC(C)NC(=O)N(C)C[C@H]1Oc2ccc(NS(=O)(=O)c3cn(C)cn3)cc2C(=O)N([C@H](C)CO)C[C@@H]1C
CC1(C)CC(=O)C2=C(C1)OC(N)=C(C#N)[C@@H]2c1ccccc1[N+](=O)[O-]
Cc1ccc(-c2nc3sc(C#N)c(N)n3c(=O)c2C#N)cc1
NC(=O)C1CCN(C2=C(Cl)C(=O)c3ccccc3C2=O)CC1
COc1ccccc1Cn1c(=S)[nH]c2ccccc2c1=O
CCCCCCOC(=O)C(C#N)c1nc2ccccc2nc1N1CCOCC1 (stereo not drawn)

— PubChem BioAssay AID588683 (Broad Institute, 2011)
